Screens (PubChem BioAssay)
Rows were chosen to be rich in hits. Some 10% of all compounds tested hit in one or more screens of this group.
PNC inhibitor: perinucleolar compartment assembly inhibition. activity change (PNC), negative = inhibition, % at 10 µM. 140,000 compounds, 3.1% hits. AID 2417. PC3M PTB-GFP, PNC prevalence imaging, 16 h; active compounds read low;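 active means readout at or below -70, meaning at least 70% loss of cells showing the perinucleolar compartment, a nuclear body marking cancer cells; inconclusive means readout between -30 and a set limit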;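 further: plate controls were DMSO wells for no effect and camptothecin positive control wells for full effect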
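Read-out is percentage of cells bearing a perinucleolar compartment, from automated 20x imaging of fixed, Hoechst-stained PC3M PTB-GFP cells. Cells were seeded 4 h, then exposed 16 h to compound (23 nl of library stock) in duplicate plates.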
GLA inh pH 4.5: blocks human alpha-galactosidase A at pH 4.5. P06280. purified enzyme, 4-MU-alpha-Gal fluorescence, pH 4.5. activity change, negative = inhibition, % at 105 µM. 230,000 tested, under 10 active. AID 1467;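 further: 0% = full activity with enzyme and -100% = basal without enzyme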
HPGD inh: blocks human HPGD enzyme activity | P15428 | purified HPGD, NADH fluorescence kinetic, PGE2 substrate | Potency, µM, for the others: at the top dose activity change, negative = inhibition, actives largely listed as inhibitors | 150,000 compounds, 4.3% hits | AID 894; active means well fitted inhibition curve with a large enough effect, not every such curve was filed as active; inconclusive means small, poorly fitted or top-dose-only effect, or another doubt; inactive means no such curve, though single readings can be large or run the other way; further: potency means the concentration at half of the fitted maximal effect
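20 nM HPGD preincubated 15 min at room temperature with compound in 50 mM Tris-HCl pH 8, 0.01% Tween 20. Started with 1 mM NAD+ and 30 uM prostaglandin E2; NADH fluorescence (360/450 nm) read 5 times over 30-s intervals, last minus first.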
GLA spleen mod: inhibitors or activators of human alpha-galactosidase in spleen homogenate; AID 2107; human spleen homogenate, 4MU-alpha-Gal fluorescence, 40 min; Potency, µM (top dose mostly 80 µM), inactives show at the top dose activity change, negative = inhibition, usual class: inhibitors; 240,000 compounds, 0.008% hits;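 further: potency means the concentration at half of the fitted maximal effect; 0% = enzyme with vehicle and -100% = no enzyme basal signal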
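Inhibition or activation of alpha-galactosidase in human spleen homogenate is scored by 4-MU fluorescence after 40 min at 37C, pH 5.0, with 1 mM substrate. AC50s come from concentration-response fitted to the Hill equation.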
12-hLO inh: 12-hLO (ALOX12) enzyme inhibition; P18054; purified 12-hLO, xylenol orange hydroperoxide absorbance; Potency, µM (top dose mostly 57.1 µM), without a hit: top-dose activity change, negative = inhibition, actives largely listed as inhibitors; 150,000 compounds, 0.12% hits; further: potency means the concentration at half of the fitted maximal effect; nearly all actives have a fitted effect of over 55% in size
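Purified human 12hLO (150 nM), preincubated 15 min with compound, then 40 uM arachidonic acid for 30 min, room temperature, Hepes pH 7.0 with 0.01% Triton X-100. Hydroperoxide detected by ferrous iron/xylenol orange; 573/405 nm absorbance ratio gives reaction progress.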
ALDH1A1 inh: inhibitors of human aldehyde dehydrogenase 1A1 | P00352 | Purified ALDH1A1, NADH fluorescence, propionaldehyde substrate | Potency, µM (titrated, usually from 75.3 µM), without a hit: at the top dose activity, negative = inhibition, most hits filed as inhibitors | 220,000 compounds, 7.3% hits | AID 1030; active means well fitted inhibition curve with a large enough effect, not every such curve was filed as active; inconclusive means small, poorly fitted or top-dose-only effect, or another doubt; inactive means no such curve, though single readings can be large or run the other way;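 further: potency means the concentration at half of the fitted maximal effect; plate controls were no enzyme wells and a reference inhibitor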
Target sequence (P00352 whole entry, looked up): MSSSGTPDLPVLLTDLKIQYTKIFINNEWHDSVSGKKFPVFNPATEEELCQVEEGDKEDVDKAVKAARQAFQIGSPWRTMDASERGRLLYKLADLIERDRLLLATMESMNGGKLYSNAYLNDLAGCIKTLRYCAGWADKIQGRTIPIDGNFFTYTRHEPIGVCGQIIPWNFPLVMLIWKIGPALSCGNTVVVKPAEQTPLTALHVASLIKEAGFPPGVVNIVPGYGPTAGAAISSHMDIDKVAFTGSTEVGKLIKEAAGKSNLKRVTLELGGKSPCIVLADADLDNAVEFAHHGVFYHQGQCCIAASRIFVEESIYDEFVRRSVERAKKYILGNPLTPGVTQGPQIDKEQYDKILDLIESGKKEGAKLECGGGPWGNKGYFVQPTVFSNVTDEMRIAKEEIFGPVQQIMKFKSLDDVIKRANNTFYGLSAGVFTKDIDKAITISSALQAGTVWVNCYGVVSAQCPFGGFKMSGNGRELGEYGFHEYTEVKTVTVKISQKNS
The depositor's hits bear a star; ? = inconclusive; · = not tested or not shown; [ ] = remark or other dose. Unless noted, the call rests on the fitted dose curve; in most records, active means well fitted curve in the direction sought with a large enough effect; inconclusive means small, poorly fitted or top-dose-only effect, or another doubt; inactive means no such curve, though single readings can be large; an effect the other way counts as inactive or inconclusive. Unless noted, on the % scale 0 is the no-effect control and ±100 the full control effect.

SMILES	PNC inhibitor	GLA inh pH 4.5	HPGD inh	GLA spleen mod	12-hLO inh	ALDH1A1 inh
COc1cc([N+](=O)[O-])cc(/C=N/NC(=O)CC#N)c1O	·	-6	·	-4%	·	14µM*
Fc1ccc(NC(=S)Nc2cccnc2)cc1	·	8	·	-7%	·	-4%
N#Cc1cccc(-c2nc(N3CCNCC3)c3ccccc3n2)c1	·	0	-12%	3%	3%	-2%
Cc1nnc(SCc2cc(=O)[nH]c(=S)[nH]2)s1	·	10	·	1%	·	13µM*
Cc1ccc(C(=O)N/N=C\C=C\c2ccccc2[N+](=O)[O-])cn1	·	-11	·	13%	·	7.9µM*
C[N@@+]1(CC[N@@+]2(C)CCC[C@H]2c2cccnc2)CCC[C@@H]1c1cccnc1	·	·	-13%	·	6%[11.4 µM]	7%[13.5 µM]
COc1cccc(Nc2nc(N)c([N+](=O)[O-])c(NCc3ccccc3)n2)c1	·	-5	·	-1%	·	·
COc1cc2c(=O)n(Cc3ccccc3)c(=O)n(CC(=O)NCc3ccco3)c2cc1OC	-29	5	?	4%	2%	1.4µM*
CNc1ncnc2c1ncn2[C@@H]1O[C@H](CO)[C@H](O)[C@H]1O	·	-7	3%	-3%	·	-2%
CCc1ccc(C2=NN(S(C)(=O)=O)C(c3cccs3)C2)cc1 (stereo not given)	-100*	1	-30%	-13%	-11%	20µM*
O=C(Nc1ccccc1Cl)c1cc[n+](Cc2ccc([N+](=O)[O-])cc2)cc1	·	-1	·	-2%	·	8%
COc1ccccc1N1CCN(C(=O)CSc2nc3ccccc3o2)CC1	-82*	-9	-3%	7%	-3%	8.9µM*
O=C1CC(c2ccc3c(c2)OCO3)c2ccc(O)cc2O1 (stereo not given)	·	-6	-3%	-5%[119 µM]	-2%[0.00818 µM]	9%
CN(C)CCN(C)Cc1ccc2c(c1)Cc1ccccc1-2	30	1	-15%	1%	-2%	11µM*
Cc1ccc(C2CC(=O)C=C(Nc3ccc(Cl)cc3)C2)cc1 (stereo not given)	29	0	-19%	0%	0%	-3%
Cc1sc(NC(=O)c2ccccc2)c(C(c2ccccn2)N2CCN(CCO)CC2)c1C (stereo not given)	18	-8	-18%	12%	1%	17%
COc1ccc(CN=Cc2[nH]c3ccc(Br)c(Cl)c3c2O)cc1	?	8	?	4%	-17%	4µM*
Cc1ccc(Nc2nc(=O)c3cccnc3s2)cc1	23	3	-29%	6%	-2%	0%
CC(=O)c1cnc2nc(C)nn2c1C	-23	13	-8%	2%	1%	-3%
CCOC(=O)c1ccc(N=c2sc(C(=O)OC)cc(=O)n2Cc2ccco2)cc1	?	8	-17%	-6%	-7%	1.4µM*
O=C(c1ccc(-n2cccc2)cc1)N1CCN(Cc2ccccc2)CC1	24	-18	-12%	5%	10%	-10%
CCCOc1ccc(/C(O)=C2/C(=O)C(=O)N(CCCn3ccnc3)C2c2ccc(C)o2)cc1 (stereo not given)	·	-1	·	-10%	·	·
COc1cccc(CC(NC(C)=O)C(=O)NC2CCN(c3ncccc3[N+](=O)[O-])CC2)c1 (stereo not given)	·	-10	·	3%	·	4%
O=C(N/N=C/c1cccs1)c1ccc(-n2cccc2)cc1	·	1	·	-12%	·	2%
CC(C)(C)NS(=O)(=O)c1ccc(CCC(=O)NCc2ccc3c(c2)OCO3)cc1	278	2	-12%	10%	-4%	-4%
SMILES	PNC inhibitor	GLA inh pH 4.5	HPGD inh	GLA spleen mod	12-hLO inh	ALDH1A1 inh
CC1CCc2c(sc(NC(=O)Cn3cnc([N+](=O)[O-])n3)c2C(N)=O)C1 (stereo not given)	·	-2	·	-8%	·	-3%
COc1ccc(/C=C/C=N/NC(=O)COc2ccc(OC)cc2)cc1	?	-11	-10%	7%	3%	4%
O/N=C/c1ccccc1Oc1ccccc1	-22	-2	16µM*	1%	-1%	?
CC(C)CN1CC2(CCN(S(=O)(=O)c3ccccc3)CC2)C1	·	·	-8%	7%	-6%	3%
CCCOc1ccc(CN(CCC#N)C(=S)NC(=O)c2ccccc2)cc1	?	-4	28µM*	14%	-5%	-4%
C/C(NC(=O)c1ccccc1)=C1/C(=O)CC2C1C2(C)C (stereo not given)	10	-11	?	5%	-6%	?
OCCN1CCN(c2nc(NCc3ccco3)c3ccccc3n2)CC1	-88*	4	-18%	-2%	1%	?
Cc1cc(/C=C(\C#N)C(=O)OCC#N)c(C)n1CC(C)C	·	4	·	-13%	·	25µM*
CCOC(=O)[C@@]12C[C@@H]1/C(=N/O)c1ccccc1O2	·	0	-22%	5%	-5%	-2%
c1ccc(Nc2nc(N3CCOCC3)nc(N3CCOCC3)n2)cc1	-5	-2	0%	2%	2%	2%
COCCn1c(=O)c(CCc2ccccc2)nc2cnc(OC)nc21	·	·	-4%	-13%	2%	?
Cc1ccc(S(=O)(=O)NN=C2CCC(C(C)(C)C)CC2)cc1[N+](=O)[O-] (stereo not given)	-26	0	-8%	0%	-2%	6.3µM*
CC1(C)CCC[C@]2(C)C3CC(=O)O[C@@]3(C)CC[C@H]12 (stereo not given in full)	·	0	-1%	6%	-6%	20µM*
CCN(CC)S(=O)(=O)c1ccc(C(=O)NCC(c2ccc(OC)cc2)N2CCOCC2)cc1 (stereo not given)	·	3	·	3%	·	0.71µM*
COc1cccc(NC(=O)CN2CCN(c3ccccc3F)CC2)c1	?	0	-6%	2%	-26%	10µM*
Cc1cc(C(=O)NCC(c2ccco2)N(C)C)no1 (stereo not given)	-93*	4	3%	3%	-1%	1%
COc1cccc(/C=C2\C(=O)C(=O)c3ccccc32)c1	?	4	3.5µM*	-6%	-6%	?
O=C(NCc1ccco1)c1ccc2c(c1)C(=O)c1ccccc1-2	?	2	16µM*	4%	-14%	28µM*
CC(=O)c1cc2c(cc1NC(=O)CCC1CCCC1)OCO2	18	7	?	7%	-5%	4%
O=C(/C(C=Nc1ccc(F)cc1)=C(/O)c1ccco1)C(F)(F)F	-7	6	-16%	-10%	-13%	-2%
CCCCC/C=C\C/C=C\C/C=C\CCCCCCC(=O)O[C@H](COCCCCCCCCCCCCCCCC)COP(=O)([O-])OCC[N+](C)(C)C	·	-8	-3%	-3%	-1%	-7%
O=C(NCc1ccc2c(c1)OCO2)C1COc2ccccc2O1 (stereo not given)	-2	-1	4.5µM*	-5%	-4%	0%
C(/C=C\c1ccccc1)=Nc1ccc2c(c1)Cc1ccccc1-2	·	·	-17%	·	0%[11.4 µM]	?
O=S(=O)(c1ccc(Br)cc1)c1nc(-c2ccco2)oc1NCC1CCCO1 (stereo not given)	·	-2	·	4%	·	14µM*
CC[C@@H]1C(c2cccc(C)c2)=NN(c2ccc(Br)cc2)[C@H]1C(=O)N1CCOC1=O	·	0	?	11%	-4%[0.00818 µM]	?
CC1CCN(C(=O)COc2ccc(Nc3ccccc3)cc2)CC1	·	2	·	-1%	·	?
COC(=O)[C@@]1(Cc2ccc(OC)cc2)[C@H]2c3cc(C(=O)N(C)C)n(CCc4ccccn4)c3C[C@H]2CN1C(=O)c1ccccc1	·	-16	-7%	-1%	-26%	-2%
